PubChem BioAssay (Tox21)
Inconclusive results are not listed. Calls of active or inactive are those of the source. Unless noted, calls come from the whole dose curve; as a rule, active = well fitted curve in the direction sought with a large enough effect in the repeat runs; inconclusive = weak or mixed curves; inactive = no such curve, though single readings can be large; an effect the other way counts as inactive or inconclusive.

Key:
[1] = qHTS assay to identify small molecule agonists of the vitamin D receptor (VDR) signaling pathway - cell viability counter screen (AID 743224); note: nearly all actives have a fitted effect of over 50% in size; note: potency is the fitted concentration of half-maximal effect
Method in brief: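 VDR-bla cells were preincubated 4 h at 37C/5% CO2, then exposed to compounds for 16 h. After the 2 h room-temperature bla FRET read, CellTiter-Glo was added to the same wells and luminescence read after 30 min.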

[2] = qHTS assay to identify small molecule agonists of the NFkB signaling pathway (AID 1159509; active = well fitted curve in the direction sought with a large enough effect in the signal ratio in the repeat runs, not every such curve was filed as active; the % refers to the signal ratio; note: series mostly up to about 61 µM; % is set by controls: 0 for no effect and ±100 for the full control effect)
Method in brief: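 NFkB-bla ME-180 cells carry a beta-lactamase reporter under an NF-kB response element. They were plated overnight, then exposed to compounds for 5 h at 37 C. Read-out is LiveBLAzer FRET after 1.5 hr at room temperature (405 nm excitation; 460/530 nm emission).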

[3] = qHTS assay to identify small molecule agonists of the NFkB signaling pathway - cell viability counter screen (AID 1159515; calls by dose curve; note: series mostly up to about 61 µM; % is set by controls: 0 for no effect and ±100 for the full control effect; nearly all actives have a fitted effect of over 55% in size)
Method in brief: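 NFkB-bla ME-180 cells, 2,000/well, were plated overnight at 37 C, 5% CO2, then exposed to compounds in DMSO for 5 hr. After the bla FRET read, CellTiter-Glo was added to the same wells; luminescence was read after 30 min at room temperature.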

[4] = qHTS assay to identify small molecule agonists of the endoplasmic reticulum stress response signaling pathway (AID 1159516; active = well fitted activation curve with a large enough effect in the signal ratio in the repeat runs, not every such curve was filed as active; the % refers to the signal ratio; note: % is set by controls: 0 for no effect and ±100 for the full control effect)
Method in brief: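 CellSensor ESRE-bla HeLa cells, carrying a beta-lactamase reporter driven by the ER stress response element, were plated overnight and exposed to compounds for 5 hr at 37 C. Reporter activity was read as FRET substrate fluorescence after 2 hr at room temperature.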

[5] = qHTS assay to identify small molecule agonists of the endoplasmic reticulum stress response signaling pathway - cell viability counter screen (AID 1159517; calls by dose curve; note: series mostly up to about 61 µM; % is set by controls: 0 for no effect and ±100 for the full control effect; nearly all actives have a fitted effect of over 50% in size)
Method in brief: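 HeLa cells carrying an ESRE-driven beta-lactamase reporter receive compound for 5 hr at 37 C. Cell viability is then gauged with CellTiter-Glo by luminescence, 30 min at room temperature.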

[6] = qHTS assay to identify small molecule antagonists of the retinoid-related orphan receptor gamma (ROR-gamma) signaling pathway - cell viability counter screen (AID 1159520); note: nearly all actives have a fitted effect of over 50% in size; note: potency is the fitted concentration of half-maximal effect
Method in brief: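 Cytotoxicity was read from cellular ATP (CellTiter-Glo luminescence) after 16 hr at 37 C with 1 uM doxycycline induction. The inducer was added 2 hr after compound transfer to Tet-on ROR gamma CHO cells.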

[7] = target: Nuclear receptor ROR-gamma (Homo sapiens) (UniProt P51449); assay: qHTS assay to identify small molecule antagonists of the retinoid-related orphan receptor gamma (ROR-gamma) signaling pathway (AID 1159521; note: nearly all actives have a fitted effect of over 50% in size; note: potency is the fitted concentration of half-maximal effect)
Method in brief: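 Luminescence readout (ONE-Glo, 30 min RT) after 16 h doxycycline induction; loss of signal scored as antagonism. CHO cells with TET-inducible RORγ and RORE-LUC reporter; compounds added 2 h before 1 uM final doxycycline.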

[8] = qHTS assay to identify small molecule agonists of the AP-1 signaling pathway - cell viability counter screen (AID 1159525; calls by dose curve; note: nearly all actives have a fitted effect of over 55% in size)
Method in brief: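 Luminescent ATP readout (Cell Titer Glo, 30 min RT), normalised to DMSO and tetra n-octyl ammonium bromide controls. Cells were ME-180 AP-1-bla in 0.5% dialyzed FBS Opti-MEM, with a 5 h, 37 °C compound exposure.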

[9] = qHTS assay to identify small molecule antagonists of the retinoid acid receptor (RAR) signaling pathway - cell viability counter screen (AID 1159551); note: % is set by controls: 0 for no effect and ±100 for the full control effect; nearly all actives have a fitted effect of over 35% in size
Method in brief: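 C3RL4 cells were seeded overnight at 37 C, then treated with compounds plus 1 uM (final) retinol for 6 h at 37 C. Viability was read as ATP by CellTiter-Glo luminescence after 30 min at room temperature.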

[10] = qHTS assay to identify small molecule antagonists of the retinoic acid receptor (RAR) signaling pathway (AID 1159552)
Method in brief: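 Luminescence from a RARE luciferase reporter in C3RL4 cells served as read-out. Cells received compounds together with 1 uM final retinol and incubated 6 hr at 37 C before detection reagent was added for 30 min at room temperature.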

[11] = qHTS assay to identify small molecule agonists of the retinoic acid receptor (RAR) signaling pathway (AID 1159553); note: potency is the fitted concentration of half-maximal effect
Method in brief: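 C3RL4 cells carrying a RARE luciferase reporter were plated overnight at 37 C, then exposed to compounds in DMSO for 6 hr at 37 C and 5% CO2. Luminescence was read 30 min after luciferase reagent addition at room temperature.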

[12] = qHTS assay to identify small molecule antagonists of the vitamin D receptor (VDR) signaling pathway - cell viability counter screen (AID 743225)
Method in brief: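 Viability counter screen run in the same wells as the beta-lactamase reporter assay: HEK 293T VDR-UAS-bla cells, 16 h compound exposure at 37C with 3 nM (final) 1-alpha,25-dihydroxyvitamin D3. CellTiter-Glo luminescence, 30 min, room temperature.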

[13] = qHTS assay to identify small molecule agonists of the RXR signaling pathway - cell viability counter screen (AID 1159529); note: nearly all actives have a fitted effect of over 50% in size; note: potency is the fitted concentration of half-maximal effect
Method in brief: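 Luminescence from CellTiter-Glo (30 min, RT) measured viability in the same wells as the beta-lactamase reporter readout. Cells: GeneBLAzer RXR-alpha HEK 293T, 2% charcoal-stripped FBS. Compound exposure 16 hr, 37 C.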

[14] = qHTS assay to identify small molecule agonists of the AP-1 signaling pathway (AID 1159526; calls by dose curve; note: % is set by controls: 0 for no effect and ±100 for the full control effect)
[15] = target: Retinoic acid receptor RXR-alpha (Homo sapiens) (UniProt P19793); assay: qHTS assay to identify small molecule agonists of the RXR signaling pathway (AID 1159527; calls by dose curve; note: nearly all actives have a fitted effect of over 35% in size; note: potency is the fitted concentration of half-maximal effect)
Method in brief: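 Agonist mode; 9-cis retinoic acid positive control. HEK 293T UAS-bla reporter cells, 2% charcoal-stripped FBS, 16 hr compound exposure at 37 C/5% CO2. LiveBLAzer B/G FRET substrate 2 hr RT; ex 405, em 460/530 nm.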

[16] = qHTS assay to identify small molecule antagonists of the estrogen related receptor (ERR) signaling pathway - cell viability counter screen (AID 1224818);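 note: series mostly up to about 46 µM; viability measured after 17.5 h of compound exposure; % is set by controls: 0 for no effect and ±100 for the full control effect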
Method in brief: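 ERR reporter cells plated 6 h at 37 C/5% CO2, then compounds in DMSO pin-transferred and incubated 17.5 h at 37 C. Viability read as CellTiter-Fluor fluorescence after 30 min at 37 C.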

[17] = qHTS assay to identify small molecule antagonists of the estrogen related receptor signaling pathway with the pleiotropic PPARgamma coactivator (PGC) cell viability counter screen (AID 1224822)
Method in brief: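 PGC/ERR cells were seeded at 2,000 cells/well, rested 6 h at 37 C/5% CO2, then given compounds in DMSO by pin tool and incubated 17.5 h at 37 C. Viability came from CellTiter-Fluor fluorescence after 30 min.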

Chain of Retinoic acid receptor RXR-alpha (Homo sapiens) (P19793 whole entry, looked up): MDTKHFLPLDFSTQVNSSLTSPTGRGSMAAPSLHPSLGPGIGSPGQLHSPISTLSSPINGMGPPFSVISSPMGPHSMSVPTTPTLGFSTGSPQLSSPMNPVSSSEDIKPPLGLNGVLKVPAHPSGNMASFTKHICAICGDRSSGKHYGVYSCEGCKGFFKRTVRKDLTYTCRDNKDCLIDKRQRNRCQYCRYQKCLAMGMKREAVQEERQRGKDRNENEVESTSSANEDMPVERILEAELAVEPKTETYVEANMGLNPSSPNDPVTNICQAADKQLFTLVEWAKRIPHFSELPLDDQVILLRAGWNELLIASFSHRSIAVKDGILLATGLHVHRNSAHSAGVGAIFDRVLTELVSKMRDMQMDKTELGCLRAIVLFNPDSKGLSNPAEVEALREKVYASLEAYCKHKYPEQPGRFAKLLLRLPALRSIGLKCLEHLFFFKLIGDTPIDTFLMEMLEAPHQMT

CC(C(O)c1ccccc1)N(C)C/C=C/c1ccccc1 (stereo not drawn)
inactive: Potency [1] | outcome [2] | outcome [3] | outcome [4] | Potency [5] | Potency [6] | Potency [7] | Potency [8] | Potency [9] | Potency [10] | Potency [11]

CC1CN1P(=O)(N1CC1C)N1CC1C (stereo not drawn)
inactive: Potency [1] | outcome [12] | outcome [2] | outcome [3] | outcome [4] | Potency [5] | Potency [6] | Potency [7] | Potency [8] | Potency [13] | Potency [9]

Cc1cc(C)c(C(=O)P(=O)(C(=O)c2c(C)cc(C)cc2C)c2ccccc2)c(C)c1
inactive: outcome [2] | outcome [3] | outcome [4] | Potency [5] | Potency [6] | Potency [8] | outcome [14] | Potency [15] | Potency [13] | Potency [9] | Potency [10] | Potency [11]

C=CC1CC=CCC1 (stereo not drawn)
inactive: outcome [2] | outcome [3] | outcome [4] | Potency [5] | Potency [6] | Potency [8] | outcome [14] | Potency [15] | Potency [13] | Potency [9] | Potency [10] | Potency [11]

O=C1OC(c2ccc(O)c(S(=O)(=O)O)c2)(c2ccc(O)c(S(=O)(=O)O)c2)c2c(Br)c(Br)c(Br)c(Br)c21
inactive: Potency [1] | outcome [2] | outcome [3] | outcome [4] | Potency [5] | Potency [6] | Potency [7] | Potency [8] | Potency [13] | Potency [9] | Potency [10] | Potency [11]

c1cc[c]([Hg][c]2ccccc2)cc1
active: Potency [6] 27.3 µM | Potency [7] 19.3 µM | Potency [11] 8.63 µM
inactive: outcome [12] | outcome [2] | outcome [3] | outcome [4] | Potency [5] | Potency [8] | Potency [9] | Potency [10]

CCN(CC)C(C)C(=O)c1ccccc1 (stereo not drawn)
inactive: Potency [1] | outcome [2] | outcome [3] | outcome [4] | Potency [5] | Potency [6] | Potency [8] | outcome [14] | Potency [15] | Potency [13] | Potency [9] | Potency [10] | Potency [11]

CCCSP(=S)(OCC)Oc1ccc(Cl)cc1Cl (stereo not drawn)
inactive: outcome [12] | outcome [2] | outcome [3] | outcome [4] | Potency [5] | Potency [6] | Potency [7] | Potency [8] | Potency [9] | Potency [10] | Potency [11]

Nc1cc(Cl)ccc1O
inactive: outcome [2] | outcome [3] | outcome [4] | Potency [5] | Potency [6] | Potency [7] | Potency [8] | Potency [9]

COc1cccc2c1cc([N+](=O)[O-])c1c(C(=O)O)cc3c(c12)OCO3
active: Potency [1] 15.5 µM | Potency [6] 43.3 µM | Potency [7] 15.4 µM | Potency [13] 17.4 µM
inactive: outcome [2] | outcome [3] | outcome [4] | Potency [5] | Potency [8]

COC(=O)COc1ccc(Cl)cc1Cl
inactive: Potency [1] | outcome [12] | outcome [2] | outcome [3] | outcome [4] | Potency [5] | Potency [6] | Potency [7] | outcome [14] | Potency [15] | Potency [13] | Potency [9] | Potency [10] | Potency [11]

CN1CCC(N(Cc2ccccc2)c2ccccc2)CC1
inactive: outcome [12] | outcome [2] | outcome [3] | outcome [4] | Potency [5] | Potency [6] | Potency [7] | Potency [8] | Potency [9]

O=C(O)C(Br)CBr (stereo not drawn)
inactive: Potency [1] | outcome [12] | outcome [2] | outcome [3] | outcome [4] | Potency [5] | Potency [6] | Potency [7] | Potency [8] | Potency [13] | Potency [9]
active: Potency [15] 9.94 µM

O=[N+]([O-])c1cccc(O)c1
inactive: Potency [1] | outcome [12] | outcome [2] | outcome [3] | outcome [4] | Potency [5] | Potency [6] | Potency [7] | outcome [14] | Potency [13] | Potency [9] | Potency [11]

CCCCOC(=O)[C@@H](C)Oc1ccc(Oc2ccc(C#N)cc2F)cc1
inactive: Potency [1] | outcome [12] | outcome [2] | outcome [3] | outcome [4] | Potency [5] | Potency [6] | Potency [7] | Potency [8] | Potency [13] | Potency [9]

CC(C)CP(=S)(S)CC(C)C
inactive: outcome [12] | outcome [2] | outcome [3] | outcome [4] | Potency [5] | Potency [6] | Potency [8] | Potency [13] | Potency [9] | Potency [10] | Potency [11]
active: Potency [7] 24.3 µM

Cc1ncc(CNC(=O)N(CCCl)N=O)c(N)n1
inactive: outcome [12] | outcome [2] | outcome [3] | outcome [4] | Potency [5] | Potency [6] | Potency [8] | outcome [14] | Potency [15] | Potency [13] | Potency [9] | Potency [10] | Potency [11] | outcome [16] | outcome [17]

COC(=O)c1c(C(F)F)nc(C(F)(F)F)c(C2=NCCS2)c1CC(C)C
inactive: Potency [1] | outcome [2] | outcome [3] | outcome [4] | Potency [5] | Potency [6] | Potency [8] | outcome [14] | Potency [15] | Potency [13] | Potency [9] | Potency [10] | Potency [11]

O=C1c2ccccc2C(=O)c2ccccc21
inactive: outcome [12] | outcome [2] | outcome [3] | outcome [4] | Potency [5] | activity, negative = cytotoxicity [6] -0.509% [at 19 µM] | activity change, negative = inhibition [7] 99.4% [at 19 µM] | activation [14] 11.5% [at 15.8 µM] | activation [15] 2.89% [at 15.8 µM] | activity change, negative = cytotoxicity [13] 3.01% [at 15.8 µM] | activity change, negative = cytotoxicity [9] 3.84% [at 19 µM] | activity, negative = inhibition [10] 14.2% [at 19 µM]

CC1(C(=O)Nc2ccc(O)c(Cl)c2Cl)CCCCC1
inactive: outcome [2] | outcome [3] | outcome [4] | Potency [5] | Potency [6] | Potency [7] | Potency [15] | Potency [13] | Potency [9]

CC(CC(C#N)(c1ccccc1)c1ccccc1)N(C)C (stereo not drawn)
inactive: outcome [12] | outcome [2] | outcome [3] | outcome [4] | Potency [5] | Potency [6] | Potency [7] | Potency [8] | Potency [15] | Potency [13] | Potency [9]

Nc1n[nH]c(N)n1
inactive: outcome [12] | outcome [2] | outcome [3] | outcome [4] | Potency [5] | Potency [6] | Potency [8] | Potency [9] | Potency [11]
active: Potency [7] 15.6 µM

COc1cccc(C(=O)NN(C(=O)c2cc(C)cc(C)c2)C(C)(C)C)c1C
inactive: Potency [1] | outcome [2] | outcome [3] | outcome [4] | Potency [5] | Potency [6] | Potency [8] | outcome [14] | Potency [15] | Potency [13] | Potency [9] | Potency [10] | Potency [11]
